Assay outcomes from PubChem.
Tau fluor counter: Counterscreen qHTS for Inhibitors of Tau Fibril Formation, Fluorescence Polarization; tau K18 P301L Alexa594 fluorescence, heparin fibrillization; Potency, µM (titrated, usually from 57.7 µM), without a hit: top-dose activity change, negative = decrease; 280,000 tested, 0.93% active; note: potency is the fitted concentration of half-maximal effect; nearly all actives have a fitted effect of over 55% in size
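Human tau K18 P301L (15 uM unlabeled, 0.24 uM Alexa 594-labeled) in 100 mM sodium acetate pH 7 with 20 uM heparin, 6 hr at 37 C. ThT 30 uM added, 1 hr ambient; Alexa 594 FP and total fluorescence read at 555/632 nm.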
Tau fibril ThT: qHTS for Inhibitors of Tau Fibril Formation, Thioflavin T Binding | Microtubule-associated protein tau (Homo sapiens), P10636 | recombinant tau K18 P301L (four-repeat tau fragment), heparin-induced fibrillization, ThT fluorescence | 270,000 tested, 2.1% active | Potency, µM (doses to about 57.4 µM), without a hit: at the highest dose activity, negative = inhibition, actives largely listed as inhibitors | AID 1460, 2008; note: potency is the fitted concentration of half-maximal effect; nearly all actives have a fitted effect of over 55% in size
Target sequence (P10636 561-689 P618L limits assumed): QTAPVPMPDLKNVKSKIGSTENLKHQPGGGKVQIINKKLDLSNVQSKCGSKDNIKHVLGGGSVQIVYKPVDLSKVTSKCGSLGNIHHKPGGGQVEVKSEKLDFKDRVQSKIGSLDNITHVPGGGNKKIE
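In this qHTS, human K18 P301L tau is incubated with compound and heparin for 6 hr at 37 C, and Thioflavin T fluorescence then reports fibril load.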
Tau fibril FP: qHTS for Inhibitors of Tau Fibril Formation, Fluorescence Polarization. Microtubule-associated protein tau (Homo sapiens), P10636. K18 P301L tau heparin fibrillization, Alexa594 FP, 6 h. Potency, µM (titrated, usually from 57.7 µM), inactives show top-dose activity, negative = inhibition, most hits filed as inhibitors. 280,000 tested, 0.39% active; note: potency is the fitted concentration of half-maximal effect; nearly all actives have a fitted effect of over 55% in size
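FP of Alexa 594-tau after heparin (20 uM) induction. Substrate: human K18 P301L, 15 uM unlabeled, 0.24 uM labeled. Buffer 100 mM sodium acetate pH 7. 6 hr, 37 C.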
Sfp PPTase inh: qHTS Assay for Inhibitors of Bacillus subtilis Sfp phosphopantetheinyl transferase (PPTase). 310,000 tested, 3.5% active. Biochemical Sfp PPTase activity, qHTS. Potency, µM, for the others: largest response in the series, negative = inhibition, most hits filed as inhibitors. 4'-phosphopantetheinyl transferase ffp (Bacillus subtilis), Q9F4F7;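 note: the enzyme is Sfp with the accession as filed and its product quenches rhodamine fluorescence; potency is the fitted concentration of half-maximal effect; 0% = enzyme reaction without inhibitor and -100% = no enzyme wells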
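Fluorescence-quenching assay: 15 nM Sfp-PPTase preincubated 15 min at room temperature with compound, then 5 uM rhodamine-CoA and 12.5 uM BHQ-2-labelled YbbR peptide added. Fluorescence (ex 525/em 598 nm) read at start and after 30 min; difference gives rate.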
G9a block: qHTS Assay for Inhibitors of Histone Lysine Methyltransferase G9a | 350,000 tested, 8.8% active | G9a H3K9 monomethylation, AlphaScreen, 2 h | Histone-lysine N-methyltransferase EHMT2 (Homo sapiens), Q96KQ7 | Potency, µM (titrated, usually from 102 µM), for inactives: at the highest dose activity, negative = inhibition, actives largely listed as inhibitors; note: potency is the fitted concentration of half-maximal effect; nearly all actives have a fitted effect of over 75% in size
Target sequence (Q96KQ7 913-1193 limits assumed): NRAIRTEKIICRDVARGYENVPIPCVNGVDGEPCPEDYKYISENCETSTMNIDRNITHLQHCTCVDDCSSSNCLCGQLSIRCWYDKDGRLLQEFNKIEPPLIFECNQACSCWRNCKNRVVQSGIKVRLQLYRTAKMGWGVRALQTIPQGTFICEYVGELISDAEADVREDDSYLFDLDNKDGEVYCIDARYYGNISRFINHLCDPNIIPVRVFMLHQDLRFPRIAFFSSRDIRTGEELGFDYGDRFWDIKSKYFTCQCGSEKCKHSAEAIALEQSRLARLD
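Readings reflect AlphaScreen signal from monomethyl-H3K9 antibody detection. HMT at 20 nM; substrate b-H3K9 500 nM; cofactor SAM 20 uM; 2 h RT reaction; compounds tested as titrations in qHTS with 15 min preincubation.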
Coupling enz: qHTS Assay for Inhibitors of Fructose-1,6-bisphosphate Aldolase from Giardia Lamblia: Coupling assay counterscreen | 290,000 tested, 0.67% active | coupling enzyme system counterscreen, AmpLite Red fluorescence | activity change, negative = inhibition, % at 58.2 µM, hits read low | AID 2472, 2010; in the data active = activity change below about -30%
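Activity here indicates interference with the coupling reaction, not aldolase inhibition. Compounds at 57.5 uM final met coupling enzymes for 10 min at RT; substrate and AmpLite Red detection followed, with a 525/598 nm fluorescence read after 20 min.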
Active calls of the source: *; ? = inconclusive; / = not tested or not shown; [ ] = remark or other dose. A selection: hits, their analogues and other compounds. The true share with any hit is near 11%. Unless noted, calls come from the whole dose curve; as a rule, active = well fitted curve in the direction sought with a large enough effect; inconclusive = small, poorly fitted or top-dose-only effect, or another doubt; inactive = no such curve, though single readings can be large; an effect the other way counts as inactive or inconclusive. Unless noted, % is set by controls: 0 for no effect and ±100 for the full control effect.

SMILES | Tau fluor counter | Tau fibril ThT | Tau fibril FP | Sfp PPTase inh | G9a block | Coupling enz
COCCN(C(=O)c1ccc(OCC(C)C)cc1)c1c(N)n(Cc2ccccc2)c(=O)[nH]c1=O | / | / | / | / | 35.5µM* | /
Cc1oc(-c2ccc(Cl)cc2)cc1-c1nn2c(-c3ccoc3C)nnc2s1 | 15.7% | -9.4% | 10.9% | 10µM* | ? | -11.9
CCOc1cc(C(=S)N2CCOCC2)ccc1OS(=O)(=O)c1ccc(C)cc1 | / | / | / | -27.2% | 35.5µM* | 4.4
Cc1ccc(CNC(=O)c2cc3c(=O)n(C)c4ccccc4c3n2C)o1 | -4.0% | -6.5% | -5.2% | 56.2µM* | ? | 2.8
O=c1oc2ccccc2cc1-c1csc(NN=C2CCCCC2)n1 | 25.1µM*[quencher] | ? | -9.0% | -10.3% | / | -0.4
O=NCc1ccc([N+](=O)[O-])o1 | / | / | / | 8.2% | 21.2%[59 µM] | /
O=C(CN1CCN(c2ncccn2)CC1)NCc1ccccc1 | -5.5% | -5.9% | 5.2% | 21.5% | 56.2µM* | 1.9
O=c1cc(CO)oc(C(Nc2ccccn2)c2ccccc2Cl)c1O (centres undefined) | -14.5% | ? | ? | 50.1µM* | 1.12µM* | 0.6
CN1C(=O)CC(c2ccco2)Sc2ccccc21 (centres undefined) | -9.9% | -19.8% | -3.3% | 12.5% | 10.5%[2.33 µM] | 4.7
COc1ccc(-c2csc(NC(=O)CCn3cnc4ccccc4c3=O)n2)cc1OC | ? | ? | 0.5% | -29.3% | 13.2%[0.501 µM] | -0.8
Cc1ccc(C(=O)c2coc3cc([N+](=O)[O-])c(O)c([N+](=O)[O-])c23)cc1 | -27.8% | 3.55µM* | -1.2% | 39.8µM* | 8.91µM* | -34.8*
O=C(O/N=C1/CCCc2occc21)c1ccc(F)cc1 | 4.1% | ? | 3.3% | 11.4% | -11.2% | -8.2
O=C(Cc1c(O)c2ccccc2[nH]c1=O)NCc1cccc(F)c1 | 4.8% | -1.8% | -1.8% | 21.4% | 3.4%[59 µM] | 1.6
Cc1cc(-c2csc(NC(=O)C3=COCCO3)n2)c(C)n1C | / | / | / | / | 50.1µM* | /
Cc1cccc2c(N=Nc3ccccc3)c(O)[nH]c12 | / | / | / | 7.2% | 39.8µM* | -1.8
CCCCCS(=O)(=O)c1oc(-c2cccs2)nc1S(=O)(=O)c1ccc(C)cc1 | -7.8% | ? | -15.2% | / | 3.55µM* | /
CCOC(=O)N1CCC(c2cc(=O)n3[nH]cc(C(=O)OC)c3n2)CC1 | -3.6% | -12.2% | -5.9% | 11.7% | 17.3%[59 µM] | 1.6
COc1ccc(CNC(=O)c2ccc3c(c2)N(C)C(=O)C2CCCCN32)cc1OC (centres undefined) | -8.6% | -3.4% | 8.4% | / | 2.2%[59 µM] | /
COC(=O)c1ccc(N2CCN(C)CC2)c(NC(=O)c2cccnc2)c1 | -0.8% | -6.8% | 8.5% | -2.6% | ? | -1.2
CC(C)(C)OC(=O)NS(=O)(=O)Nc1ccccc1Br | / | / | / | 0.5% | / | 1.7
CC1CCC/C(=N\NC(=O)Nc2ccccc2)C1 (centres undefined) | 5.6% | 5.8% | 1.0% | 5.1% | 39.8µM* | 1.4
Cn1c(C(=O)NCc2ccc(Cl)cc2)cc2c(=O)n(C)c3ccccc3c21 | -7.2% | -2.3% | -9.7% | / | -31.7%[59 µM] | /
Cc1ccc(SCC(=O)Nc2ccc(O)c(-c3nc4cc(C)ccc4o3)c2)cc1 | -19.1% | 2.6% | -8.2% | / | 3.7%[59 µM] | /
Cc1ccc(CCNc2nc3c(S(=O)(=O)c4ccc(C)cc4)nnn3c3ccsc23)cc1 | -26.2% | 10.3% | ? | / | -4.1%[59 µM] | /
Cc1[nH]c2ccccc2c1C1(O)C(=O)N(Cc2ccccc2)c2ccc(Br)cc21 (centres undefined) | 11.2µM*[quencher] | ? | 2.2% | / | ? | /
SMILES | Tau fluor counter | Tau fibril ThT | Tau fibril FP | Sfp PPTase inh | G9a block | Coupling enz
C=CCNC(=O)c1c(Cl)cnn1-c1ccc(C)cc1 | 1.1% | -7.6% | -2.8% | -3.4% | / | 4.0
CC(NC(=O)/C(=C\c1cccc([N+](=O)[O-])c1)NC(=O)c1ccco1)C(=O)O (centres undefined) | -17.0% | ? | -9.1% | 79.4µM* | 28.1%[0.501 µM] | 2.4
CSC1=NC2(CCN(C(=O)NC3CCCCC3)CC2)N=C1c1ccc(C(C)(C)C)cc1 | 0.3% | -12.1% | 1.7% | / | -10.6%[59 µM] | /
Oc1ccc(/C=N/N=C(c2ccccc2)c2ccccc2)c(O)c1O | 12.6µM*[quencher] | 8.91µM* | ? | 2.82µM* | 1.41µM* | -17.1
COc1ccccc1N1CCN(C(=O)c2ccc3[nH]c(C)c(C)c3c2)CC1 | / | / | / | -4.3% | 39.8µM* | 1.1
COc1ccc(-c2csc(NC(=O)C3=COCCO3)n2)cc1OC | / | / | / | / | 56.2µM* | /
CC1CCCCN1CCCNC(=O)c1cc(Sc2cccc(Cl)c2)nc2ccccc12 (centres undefined) | -10.7% | 0.7% | -1.8% | / | -4.2%[59 µM] | /
CSc1ncccc1C(=O)N1CCCC(C(=O)c2ccc3ccccc3c2)C1 (centres undefined) | -12.5% | -17.5% | -1.5% | -11.7% | / | -0.4
COc1cc2c(cc1OC)CN(C(=O)c1cc(S(=O)(=O)N3CCOCC3)ccc1Cl)CC2 | -11.7% | -11.4% | -0.8% | -9.6% | 50.1µM* | -3.7
COc1ccc(N2C(=O)/C(=C3/C=CC=CN3C)SC2=S)cc1 | -5.3% | ? | -3.7% | 50.1µM* | 44.7µM* | -4.5
COc1ccc(CCc2nnc(CCC(=O)NCc3cc(C(C)C)no3)o2)cc1 | -6.2% | -5.9% | -1.5% | 20.2% | 19.5% | 1.4
CC(C)C(NS(=O)(=O)c1c(Cl)cccc1Cl)C(=O)OCC(=O)c1c[nH]c2ccccc12 (centres undefined) | 8.91µM*[quencher] | 5.3% | ? | 16.4% | -4.8%[59 µM] | -7.0
COc1ccccc1N1CCN(CC(O)COc2ccc(C)cc2C(C)(C)C)CC1 (centres undefined) | ? | ? | 11.4% | / | 14.1µM* | /
COc1cc(C2/C(=C(\O)c3ccc4c(c3)OCCO4)C(=O)C(=O)N2Cc2ccco2)cc(OC)c1OC (centres undefined) | / | / | / | ? | 50.1µM* | /
CCOC(=O)C1=C(c2ccccc2)OC(N)=C(C#N)C1c1ccncc1 (centres undefined) | -10.4% | ? | -12.3% | ? | 44.7µM* | 7.7
CC(C)(C)CN1CCN(CC#Cc2ccccc2)CC1CCO (centres undefined) | / | / | / | 4.7% | / | 1.1
COc1ccccc1N1CCN(C(=O)c2ccc3nc[nH]c3c2)CC1 | -15.7% | -8.5% | 2.3% | -0.3% | 7.9%[59 µM] | -2.2
COc1cccc(-c2nc(NCCc3c[nH]c4ccc(OC)cc34)c3ccccc3n2)c1 | 14.1µM*[quencher] | ? | ? | -13.9% | / | -6.2
Cc1ccc(CN2C(=O)N/C(=C/c3ccc4c(c3)n(C)c(=O)n4C)C2=O)cc1 | -21.0% | ? | -3.4% | -3.0% | 20.3% | -3.6
